Data reported in PubChem BioAssay (Tox21).
Records with an inconclusive call do not appear. Activity calls are given as the source filed them. Calls follow the shape of the full dose curve.

target: Thyrotropin receptor (Homo sapiens) (UniProt P16473); experiment: qHTS assay to identify small molecule antagonists of the thyroid stimulating hormone receptor (TSHR) signaling pathway (AID 1259385); details: TSHR-HEK293 cAMP HTRF, TSH-stimulated antagonist mode; series mostly up to 92.4 µM; activity change, negative = inhibition: at the top concentration; also: nearly all actives have a fitted effect of over 20% in size
Sequence (P16473 whole entry, looked up): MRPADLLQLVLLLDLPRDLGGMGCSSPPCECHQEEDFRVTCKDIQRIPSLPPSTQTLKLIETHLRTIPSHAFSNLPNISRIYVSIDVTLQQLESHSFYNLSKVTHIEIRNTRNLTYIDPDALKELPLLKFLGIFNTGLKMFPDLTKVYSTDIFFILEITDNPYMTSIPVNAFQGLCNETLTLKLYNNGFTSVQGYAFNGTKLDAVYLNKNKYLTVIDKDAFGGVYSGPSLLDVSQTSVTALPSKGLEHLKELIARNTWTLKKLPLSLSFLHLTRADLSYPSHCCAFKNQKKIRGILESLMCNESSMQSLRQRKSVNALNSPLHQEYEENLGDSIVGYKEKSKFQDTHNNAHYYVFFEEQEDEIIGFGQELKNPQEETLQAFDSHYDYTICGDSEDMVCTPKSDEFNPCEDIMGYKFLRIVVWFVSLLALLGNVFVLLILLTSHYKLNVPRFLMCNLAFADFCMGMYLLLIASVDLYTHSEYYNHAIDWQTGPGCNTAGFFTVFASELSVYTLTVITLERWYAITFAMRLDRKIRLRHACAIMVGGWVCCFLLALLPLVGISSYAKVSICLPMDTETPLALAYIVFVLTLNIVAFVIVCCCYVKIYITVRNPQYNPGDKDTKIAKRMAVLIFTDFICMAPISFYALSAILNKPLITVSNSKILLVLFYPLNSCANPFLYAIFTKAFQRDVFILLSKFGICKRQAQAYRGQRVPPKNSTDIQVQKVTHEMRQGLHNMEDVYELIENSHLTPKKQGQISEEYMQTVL
In short: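 Antagonist mode: compound-treated TSHR-expressing HEK293 cells were stimulated with 1.5 ng/mL TSH (final) in presence of Ro20-1724 for 30 min at RT. HTRF cAMP detection after 1 h; each compound tested at 15 concentrations, triplicate.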
% is scaled to controls: 0 for no effect and ±100 for the full control effect.

SMILES	activity change, negative = inhibition	Potency
CN1CCC(=C2c3ccccc3CC(=O)c3sccc32)CC1	2.94% [at 42.5 µM] (inactive)	–
OC[C@]1(O)OC[C@@H](O)[C@H](O)[C@@H]1O	–	inactive
CCCCC/C=C\CCC=O	0.321% (inactive)	–
CCCC(=O)O[C@]1(C(=O)CO)CC[C@H]2[C@@H]3CCC4=CC(=O)CC[C@]4(C)[C@H]3[C@@H](O)C[C@@]21C	-11.1% [at 42.5 µM] (inactive)	–
COC(=O)CCSCCC(=O)OC	-0.815% (inactive)	–
CC(=O)c1ccccc1O	-0.055% (inactive)	–
CC(NC(CCc1ccccc1)C(=O)O)C(=O)N1C(=O)N(C)CC1C(=O)O (stereo not given)	-0.776% [at 42.5 µM] (inactive)	–
NC(=O)c1ccc(N)cc1	5.03% (inactive)	–
CC(C)OC(=O)c1ccccc1	1.29% (inactive)	–
Nc1c2c(nc3ccccc13)CCCC2O (stereo not given)	-1.25% [at 42.5 µM] (inactive)	–
CCCCCCCCCCCCCCCCC	-0.0847% (inactive)	–
COC(=O)CC(C)=O	0.0497% (inactive)	–
COc1ccc2c(c1)c(CC(=O)OCC(=O)O)c(C)n2C(=O)c1ccc(Cl)cc1	-0.636% [at 42.5 µM] (inactive)	–
CCN1CCC[C@H]1CNC(=O)c1c(O)c(Cl)cc(Cl)c1OC	3.66% [at 42.5 µM] (inactive)	–
O=C(O)c1ccccc1OP(=O)(O)O	0.0773% [at 42.5 µM] (inactive)	–
CCOC(C)(C)C	2.87% (inactive)	–
Nc1nc2c(ncn2COC(CO)CO)c(=O)[nH]1	4.14% [at 42.5 µM] (inactive)	–
CCCCCCCCCCCCCC=O	-5.31% [at 8.39 µM] (inactive)	–

SMILES	activity change, negative = inhibition	Potency
c1cnc(N2CCN(Cc3ccc4c(c3)OCO4)CC2)nc1	0.268% [at 42.5 µM] (inactive)	–
CC/C=C\CC/C=C/C(OCC)OCC	4.81% (inactive)	–
NCCc1cnc[nH]1	-1.49% [at 42.5 µM] (inactive)	–
CCC(=O)OC(C)c1ccccc1 (stereo not given)	0.695% (inactive)	–
COc1c(N2C[C@@H]3CCCN[C@@H]3C2)c(F)cc2c(=O)c(C(=O)O)cn(C3CC3)c12	-8.37% [at 42.5 µM] (inactive)	–
O=S(O)CO	-0.138% (inactive)	–
O=c1n(CCO)c(=O)n(CCO)c(=O)n1CCO	–	inactive
CCCCOCCOCCOCCCC	-1.33% (inactive)	–
CO[C@]12C[C@@H](COC(=O)c3cncc(Br)c3)CN(C)[C@@H]1Cc1cn(C)c3cccc2c13	-5.2% [at 42.5 µM] (inactive)	–
CCc1ccc(O)c(OC)c1	1.99% (inactive)	–
CCCCCCCCS(=O)(=O)Cl	0.129% (inactive)	–
CCO[Si](CCC1CCC2OC2C1)(OCC)OCC (stereo not given)	1.93% (inactive)	–
NC(=O)c1ccc([N+](=O)[O-])cc1	3.97% (inactive)	–
CS(=O)(=O)O	-0.426% (inactive)	–
O=C(O)CCCc1ccccc1	-2.84% [at 42.5 µM] (inactive)	–
O=Cc1cccc([N+](=O)[O-])c1	-0.368% (inactive)	–
N=c1nc(N2CCCCC2)cc(N)n1O	0.761% [at 42.5 µM] (inactive)	–
